Screening results (PubChem BioAssay)
Mm-Cpn inhibitor – Inhibitors of TCP-1 ring complex (TRiC) of Methanococcus maripaludis (MmCpn): qHTS; 0.031% of 330,000 active; Potency, µM (top dose mostly 76.9 µM), for the others: at the highest dose activity, negative = inhibition, most hits filed as inhibitors; purified Mm-Cpn ATPase, ADP Transcreener TR-FRET; note: % is set by controls: 0 for no effect and ±100 for the full control effect; nearly all actives have a fitted effect of over 80% in size
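Measured: ADP formation by purified Mm-CPN. Conditions: 25 nM protein, 10 uM ATP, Tris pH 7.4 with Mg2+, K+ and DTT, 37°C for 30 min. Detection: Transcreener HTRF after 30 min at room temperature.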
TDP43 rescue – qHTS of TDP-43 Inhibitors. 1.8% of 410,000 active. TDP-43 expressing yeast growth rescue, BacTiter-Glo, 24 h. AID 652104, 2013. Potency, µM (doses to about 46.1 µM), for inactives: top-dose growth rescue (activation), usual class: activators; note: % of control where 0% means no effect; nearly all actives have a fitted effect of over 50% in size
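Cell-based yeast growth screen: TDP-43 expression induced in galactose, inoculum OD600=0.02 after raffinose pregrowth to mid-log. Read-out BacTiter-Glo luminescence at 24 hr, 30 deg C; inhibition of toxicity seen as signal increase.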
Abeta yeast res – qHTS for compounds that reverse cellular toxicity of Amyloid beta (A-beta) peptide in yeast: Primary Screen; yeast expressing A-beta42, growth rescue, OD600, 48 h; response scale: 0% DMSO, 100% iron-clioquinol control; Potency, µM (highest dose often 46.1 µM), most hits filed as activators; 0.063% of 410,000 active; AID 1347071, 2019; note: nearly all actives have a fitted effect of over 55% in size
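Yeast A-beta toxicity model in growth medium with pinned compounds, 48 h at 30 C; growth read as absorbance at 600 nm. Normalized to FeCl3/clioquinol equimolar mix (positive) and DMSO (negative).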
FUS yeast rescue – qHTS for Suppressors of FUS Proteinopathy: Primary screen using FUS-linked yeast assay; S. cerevisiae FUS-expressing, growth rescue, OD600, 24 h; Potency, µM (highest dose often 76.6 µM), most hits filed as activators; 0.24% of 390,000 active; AID 1347120, 2019;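 note: plate controls were DMSO vehicle for no effect and reference control for full effect; nearly all actives have a fitted effect of over 55% in size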
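Absorbance at 600 nm, taken 24hr after compound addition, measured rescue of FUS-yeast growth at 30C. Induction used 2% galactose with seeding at OD 0.005. Controls: CP55940 from 92uM final, DMSO only.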
ClpP mod – qHTS Assay for Activators of ClpP. purified B. subtilis ClpP, FRET peptide cleavage, 20 min. Potency, µM (top dose mostly 57.5 µM), inactives show top-dose activity change, negative = active. 1.9% of 340,000 active; active = well fitted falling curve with a large enough effect; inconclusive = small, poorly fitted or top-dose-only effect; inactive = no such curve, though single readings can be large or run the other way; note: the source files actives as falling curves though it sought activators and does not explain the sign; nearly all actives have a fitted effect of over 65% in size
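FRET quenching reversal measured ClpP activation: 10 microg/mL B. subtilis ClpP at pH 8 with the FRET-FV decapeptide, read at 430 nm after 320 nm excitation. The 20-min minus 0-min signal was scaled between DMSO/no-enzyme wells and ADEP (5.8 microM final).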
aSyn rescue – qHTS of alpha-syn Inhibitors | Potency, µM (doses to about 46.1 µM), inactives show at the highest dose growth rescue (activation), most hits filed as activators | Yeast expressing alpha-synuclein, growth rescue, BacTiter-Glo, 24 h | AID 652106, 2013 | 0.14% of 370,000 active; note: % of control where 0% means no effect; nearly all actives have a fitted effect of over 65% in size
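Screening used galactose-induced yeast with toxic alpha-synuclein levels, exposed to compound for 24 hr at 30 deg C. Cell growth, read with BacTiter-Glo luminescence, gave the measured signal.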
Numbers without * were called inactive; i = inactive; ? = inconclusive; / = no result given. An excerpt weighted towards active compounds, which were near 3.6% of everything screened. Unless noted, calls come from the whole dose curve; as a rule, active = well fitted curve in the direction sought with a large enough effect; inconclusive = small, poorly fitted or top-dose-only effect, or another doubt; inactive = no such curve, though single readings can be large; an effect the other way counts as inactive or inconclusive. Potency is the fitted concentration of half-maximal effect.

SMILES	Mm-Cpn inhibitor	TDP43 rescue	Abeta yeast res	FUS yeast rescue	ClpP mod	aSyn rescue
CCOC(=O)CCc1c(C)nc2cc(-c3ccc(F)cc3)[nH]n2c1=O	-1%	-16%	i	i	25µM*	-9%
CCc1cccc(C)c1NC(=O)C(CC)Sc1nncn2c1cc1occc12 (centres undefined)	/	14µM*	i	i	10%	/
O=C1OCCC1Sc1nc2ccccc2c(=O)n1Cc1ccc(F)cc1 (centres undefined)	1%	?	i	i	1%	?
O=C(NCc1ccccc1)C1C(=O)Nc2ccccc2C(=O)N1C1CCCC1 (centres undefined)	/	15%	i	i	-9%	2%
CCOc1ccccc1C(=O)N(C)Cc1cc2cc(OC)ccc2[nH]c1=O	1%	16%	i	i	32µM*	3%
CCOc1ccccc1C1C(C(=O)Nc2ccccc2)=C(C)Nc2nc(SCC(=O)c3ccc(C)cc3)nn21 (centres undefined)	/	12%	i	i	1%	/
C=CCn1c(C)cc(C(=O)CSc2nc3ccccc3o2)c1C	-4%	22µM*	i	i	0%	5%
COc1ccc([N+](=O)[O-])cc1NC(=O)C(C)Sc1ccc(C)cc1 (centres undefined)	3%	13µM*	i	/	0%	9%
Cc1nc2cc(-c3ccccc3)nn2c(C)c1CCC(=O)N1CCN(c2ccccn2)CC1	-1%	/	/	/	/	/
COc1ccc(OC)c(CCNC(=O)c2c(C)oc3ncn(CC(C)C)c(=O)c23)c1	/	25µM*	i	?	1%	/
CC(C)(C)Sc1ccc(/C=N/O)cc1[N+](=O)[O-]	0%	16µM*	i	i	-3%	9%
Cc1nc(SCc2cccc(Oc3ccccc3)c2)n[nH]1	3%	28µM*	i	i	1%	-32%
CC(C)Sc1ncc(Cl)c(C(=O)N(Cc2ccc(N(C)C)cc2)C2CCS(=O)(=O)C2)n1 (centres undefined)	/	3%	i	i	0%	/
Fc1cccc(CNc2ncnc3ccc(-c4ccoc4)cc23)c1	1%	/	/	/	/	/
Cc1cc2nc(C)c(Cc3ccccc3)c(=O)n2[nH]1	0%	7%	i	/	14µM*	0%
COc1cc2nc(N3CCCN(C)CC3)nc(N)c2cc1OC	/	/	/	/	3%	-3%
COc1ccc(-c2nnc(SCc3ccccc3F)o2)cc1	2%	11µM*	i	i	-3%	5%
CC(C)CNc1oc(-c2ccccc2Cl)nc1C#N	1%	4%	i	i	/	1%
Cc1ccc(NC(=O)CSc2nc3nc(C)c(Cc4ccccc4)c(C)n3n2)cc1	/	?	i	i	-18%	/
Cc1ccnc(NC(=O)c2ccc([N+](=O)[O-])s2)c1	1%	8.9µM*	i	i	-5%	5%
Cc1cc(Cl)ccc1NS(=O)(=O)c1c(C(=O)N2CCCCCC2)c(C)n(C)c1C	/	12%	i	?	-1%	/
Cc1ccc2c(c1)-c1c(cnn1CC(=O)N1CCN(c3ccccc3F)CC1)CO2	/	20µM*	i	i	0%	/
N#Cc1nc(-c2ccc(COc3ccccc3)o2)oc1NCc1cccnc1	/	6%	i	i	?	/
C=CCn1c(=N)c(C(=O)NCCCOC)cc2c(=O)n3cc(C)ccc3nc21	-2%	20%	i	/	-19%	5%
CCCCn1c(SCC(=O)Nc2cccc(OC)c2)nc2ccsc2c1=O	/	-2%	i	i	0%	/
CCOC(=O)Nc1ccc2c(c1)N(C(=O)CCN(C)C)c1ccccc1S2	-1%	20µM*	i	i	3%	13%
